In PubChem BioAssay (NCATS):
Records with an inconclusive call do not appear. Where a call stands in place of a potency, no number is given. Unmarked numbers belong to inactive results. Calls of active or inactive are those of the source. The call rests on the fitted dose curve; in most records, active means well fitted inhibition curve with a large enough effect; inconclusive means small, poorly fitted or top-dose-only effect; inactive means no such curve, though single readings can be large or run the other way.

Assay: Primary qHTS for inhibitors of nuclear receptor binding SET domain protein 2 (NSD2) in an RCH-ACV wild type WT cells (2C) (AID 1645877); further: nearly all actives have a fitted effect of over 70% in size
Potency means the concentration at half of the fitted maximal effect.

CC(C)CC(=O)OC1OC=C(CO[C@@H]2O[C@H](CO)[C@@H](O)[C@H](O)[C@H]2O)C2CC(O)C(O)(CO)C12 (stereo partly specified)
Potency: inactive

CC1=C2C[C@H]3O[C@@]3(C)CCC3O[C@@]3(C)C[C@@]2(O)OC1=O (stereo partly specified)
Potency: inactive

C[C@@H]1O[C@@H](O[C@H]2[C@H](O)[C@@H](O)[C@H](OC3CCC4(C)C5CCC(C)(C(CO)OC6OC(CO)C(O)C(O)C6O)CC5=CCC4C3(C)C)O[C@@H]2CO)[C@H](O)[C@H](O)[C@H]1O (stereo partly specified)
Potency: inactive

CC(O)/C=C/C1C(C)C(O[C@@H]2O[C@H](CO)[C@@H](O)[C@H](O)[C@H]2O)C(O)CC1(C)C (stereo partly specified)
Potency: inactive

CC1(C)CCC2(C(=O)OC3OC(CO)C(O)C(O)C3O)CCC3(C)C(=CCC4C5(C)CCC(OC6OC(C(=O)O)C(OC7OC(CO)C(O)C(O)C7O)C(OC7OC(CO)C(O)C(O)C7O)C6O)C(C)(C)C5CCC43C)C2C1 (stereo unspecified)
activity change, negative = cell killing: -7.84% [at 9.23 µM]

COc1ccc(CN2C(=O)C(=O)c3cc(S(=O)(=O)N4CCC[C@H]4COc4cccnc4)ccc32)cc1
Potency: inactive

CC(Nc1ncnc2nc[nH]c12)c1cc2cccc(Cl)c2c(=O)n1-c1ccccc1 (stereo unspecified)
Potency: 0.468 µM (active)

O=C(O)[C@H](Cc1ccc(Nc2nccc3ccncc23)cc1)NC1=C(Br)C(=O)C12CCCCC2
Potency: inactive

CC(C)CCC(=O)CC1c2ccccc2C(=O)N1c1ccc2ccc(Cl)nc2n1 (stereo unspecified)
Potency: inactive

OC[C@H]1O[C@@H](Oc2ccccc2)[C@H](O)[C@@H](O)[C@@H]1O
Potency: inactive

CO[C@H]1/C=C\O[C@@]2(C)Oc3c(C)c(O)c4c(O)c(c5c(nc6cc(C)ccn65)c4c3C2=O)NC(=O)/C(C)=C\C=C/[C@H](C)[C@H](O)[C@@H](C)[C@@H](O)[C@@H](C)[C@H](OC(C)=O)[C@@H]1C
Potency: 10.3 µM (active)
